TMEM16A inh: mouse TMEM16A channel inhibition, primary screen; HEK293 TMEM16A/YFP iodide influx fluorescence, ionomycin; normalized B-score (activity score, 25-100; higher = stronger inhibition) at 10 µM; hit rate 1.2% among 310,000; Q8BHY3;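 active means ratio plate-corrected score three or more library SD toward inhibition, starting fluorescence score within five deviations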;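 further: score derived from kinetic fluorescence span divided by baseline fluorescence per well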
Target sequence (Q8BHY3 whole entry, looked up): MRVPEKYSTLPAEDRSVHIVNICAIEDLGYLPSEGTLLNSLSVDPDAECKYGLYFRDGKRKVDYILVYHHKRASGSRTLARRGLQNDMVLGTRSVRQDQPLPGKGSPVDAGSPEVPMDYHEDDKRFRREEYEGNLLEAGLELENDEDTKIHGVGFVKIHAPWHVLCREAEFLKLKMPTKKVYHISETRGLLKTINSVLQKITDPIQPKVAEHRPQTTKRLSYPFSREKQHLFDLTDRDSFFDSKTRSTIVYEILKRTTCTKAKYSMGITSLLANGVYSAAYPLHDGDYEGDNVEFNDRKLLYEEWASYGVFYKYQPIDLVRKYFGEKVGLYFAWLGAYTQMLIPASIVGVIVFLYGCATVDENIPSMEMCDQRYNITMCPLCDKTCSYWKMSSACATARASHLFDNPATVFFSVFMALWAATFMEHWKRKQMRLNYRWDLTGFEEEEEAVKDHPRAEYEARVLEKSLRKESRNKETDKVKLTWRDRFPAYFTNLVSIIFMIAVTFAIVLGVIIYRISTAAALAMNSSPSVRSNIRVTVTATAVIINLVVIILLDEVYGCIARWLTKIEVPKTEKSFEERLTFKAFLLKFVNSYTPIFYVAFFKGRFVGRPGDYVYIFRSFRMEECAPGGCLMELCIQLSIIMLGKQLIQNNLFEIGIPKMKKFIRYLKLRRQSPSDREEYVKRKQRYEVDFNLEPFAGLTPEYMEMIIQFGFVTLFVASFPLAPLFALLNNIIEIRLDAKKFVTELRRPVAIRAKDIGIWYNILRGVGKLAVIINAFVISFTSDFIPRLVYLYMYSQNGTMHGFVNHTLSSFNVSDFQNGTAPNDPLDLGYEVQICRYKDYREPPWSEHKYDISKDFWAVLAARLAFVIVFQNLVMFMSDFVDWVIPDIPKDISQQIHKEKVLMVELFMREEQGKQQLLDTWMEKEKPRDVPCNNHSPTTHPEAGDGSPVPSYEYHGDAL
PP5 primary: inhibitors of human protein phosphatase 5 (PP5); P53041; purified PP5c, OMFP substrate fluorescence; inhibition, % at 6.7 µM; hit rate 0.18% among 320,000;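 active means inhibition above the campaign's mean inhibition across all tested compounds plus 3 SD, cut at about 9.5% in these data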
PREPL inhibitor: inhibitors of human prolyl oligopeptidase-like enzyme PREPL; inhibition, % at 5.96 µM; Q4J6C6; recombinant PREPL, fluorescence polarization activity-based probe; hit rate 0.68% among 320,000; in the data active means inhibition above about 43%
PP1 inh: blocks human PP1-alpha phosphatase, a PP5 counter-screen | purified PP1alpha, OMFP fluorescence | inhibition, % at 6.7 µM | P62136 | hit rate 0.9% among 320,000;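 active means inhibition above the mean inhibition of all tested compounds plus 3 SD, computed separately for each screening campaign, cut at about 15% in these data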
TMEM16A act: mouse TMEM16A channel activation, primary screen | HEK293 TMEM16A/YFP-H148Q/I152L, iodide quench fluorescence; active compounds read low | B-score at 10 µM | hit rate 0.3% among 340,000 | AID 623877 | Q8BHY3;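 active means fluorescence-ratio B-score plate-corrected deviation score at least 3 library SD below zero, with starting fluorescence score within 5 deviations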;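 further: channel opened by trigger with iodide after compound preincubation; score built on the fluorescence ratio of max minus min over baseline; more negative score means more quench and so TMEM16A activation or potentiation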
DNA FID counter: displaces DNA intercalator in HCV helicase counter-screen; DNA fluorescent intercalator displacement, fluorescence; inhibition, % at 7.9 µM; hit rate 0.17% among 290,000; AID 1845; in the data active means inhibition above about 37%;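 further: higher means more ethidium bromide displaced from hairpin DNA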
PP1 inh confirm: confirmation of human PP1 phosphatase inhibitors. hit rate 52% among 1,900. inhibition, % at 6.7 µM. AID 2358. shares compounds with PP1 inh. purified PP1alpha, OMFP substrate fluorescence;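 active means mean PP1 inhibition above a set limit taken from the earlier primary screen, cut at about 15% in these data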
PP5 counter: PP5 phosphatase inhibition, counter-screen for PP1 inhibitors; shares compounds with PP1 inh; purified PP5c, OMFP fluorescence; inhibition, % at 6.7 µM; hit rate 4% among 1,900; AID 2360;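 active means mean PP5 inhibition over triplicate wells above about 9.5% taken from the earlier PP1 screen, limit read from the data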
Each line names hits and unclear results; the compound was inactive in the other large screens (follow-up assays come after a bar, where shown). A selection: hits, their analogues and other compounds. The true share with any hit is near 2.7%.

CCOc1ccccc1NC(=O)COC(=O)Cc1ccc(-c2ccccc2)cc1	PP1 inh 21 | PP1 inh confirm 16 | PP5 counter inactive
Oc1ccccc1Nc1nc(NCc2ccccc2)c2ccccc2n1	TMEM16A inh 100, PP1 inh 19.1 | PP1 inh confirm inactive | PP5 counter inactive
COc1ccc(OC)c(/C=C/C(=O)OCC(=O)Nc2nnc(-c3ccccc3)o2)c1	PP1 inh 33 (no result: TMEM16A inh, DNA FID counter) | PP1 inh confirm 28 | PP5 counter inactive
CC(Oc1ccc(Cl)cc1)c1ccnn1S(=O)(=O)c1ccc(Cl)cc1 (stereo unspecified)	none
Cc1cc(C)c2nc(N3C(=O)C(O)=C(C(=O)c4ccco4)C3c3ccc(O)cc3)sc2c1 (stereo unspecified)	PP1 inh 34 (no result: TMEM16A inh, DNA FID counter) | PP1 inh confirm 30 | PP5 counter inactive
O=C(N/N=C/c1cc([N+](=O)[O-])ccc1O)c1cccc(N2CCCC2=O)c1	PP1 inh 25 | PP1 inh confirm 21 | PP5 counter inactive
COC1CCC2(C)C(=CCC3C4CC(O)CC4(C)CCC32)C1 (stereo unspecified)	none (no result: TMEM16A inh, PP5 primary, PREPL inhibitor, PP1 inh, DNA FID counter)
CSCCC(NC(=O)c1ccccc1Br)C(=O)N1CCN(C/C=C/c2ccccc2)CC1 (stereo unspecified)	none (no result: TMEM16A inh, PP5 primary, PREPL inhibitor, PP1 inh, DNA FID counter)
O=C1/C(=C\c2cccnc2)Sc2ccccc21	PP1 inh 18.9 | PP1 inh confirm 16.4 | PP5 counter inactive
COc1nc(-c2ccccc2)ccc1-c1noc(COc2ccccc2)n1	PP1 inh 19.4 | PP1 inh confirm inactive | PP5 counter inactive
COc1ccc(OC)c(CNc2nc3ccccc3n2CCN2CCCCC2)c1	none
N#C/C(=C/c1cn(-c2ccccc2)nc1-c1cccc(OCc2ccc(F)cc2)c1)C(=O)NCCCn1ccnc1	PP1 inh 22 | PP1 inh confirm inactive | PP5 counter inactive
COc1cc(NS(=O)(=O)c2ccc(NC(=S)NC(=O)c3sc4ccccc4c3Cl)cc2)nc(OC)n1	none
Cc1nc(N)sc1-c1csc(Nc2ccccn2)n1	none (no result: TMEM16A inh, PP5 primary, PREPL inhibitor, PP1 inh)
Cc1ccc(-n2nc3c(c2NC(=O)/C=C\c2ccc4c(c2)OCO4)CSC3)cc1	PP1 inh 20 | PP1 inh confirm inactive | PP5 counter inactive
Cn1c(=O)c2[nH]c(CCCCCCCc3nc4ccccc4[nH]3)nc2n(C)c1=O	none (no result: TMEM16A inh, PP5 primary, PREPL inhibitor, PP1 inh, DNA FID counter)
CCOc1ccc(NC(=O)c2ccc3[nH]c(=O)c(=O)[nH]c3c2)cc1	none
COc1cccc(Nc2nc(CC(C)=O)ns2)c1	none
COc1cc(/C=N/NC(=O)COc2c(C)cc([N+](=O)[O-])cc2C)ccc1OC(=O)c1ccccc1Br	PP1 inh 21 | PP1 inh confirm 17 | PP5 counter inactive
COc1ccc(Cc2nnc(NC(=O)Nc3cccc(OC)c3)s2)cc1	PP1 inh 18.3 | PP1 inh confirm 15.4 | PP5 counter inactive
CC(=O)c1ccc(-c2ccc(C(=O)N3CCC(C(N)=O)CC3)o2)cc1	none (no result: DNA FID counter)
Cc1ccc(OCC(=O)Oc2ccc(C(C)C)cc2)cc1	none
COc1ccc(/C=C/c2n[nH]c(=O)c(C#N)c2C)cc1	none
Cc1ccc(/C=N/n2c(-c3ccc(Cl)cc3)n[nH]c2=S)s1	PP1 inh 20 | PP1 inh confirm inactive | PP5 counter inactive
COc1ccc(C2C3C=CCC(c4cccc(-c5ccc(C)cc5)c4)C3C(=O)N2Cc2ccccc2)cc1Cl (stereo unspecified)	PP1 inh 17.8 (no result: DNA FID counter) | PP1 inh confirm inactive | PP5 counter inactive
CCOc1ccc2nc(Cl)c(C3CC(c4ccccc4)=NN3C(=O)c3ccco3)cc2c1 (stereo unspecified)	none (no result: TMEM16A act)
COc1ccc(-c2cc(C(F)(F)F)nc(-n3ccnc3)n2)cc1	none
CCOC(=O)c1sc(N2N=C(C)/C(=C\c3ccc(OCC(=O)OC)cc3)C2=O)nc1C	PP1 inh 24.0 | PP1 inh confirm inactive | PP5 counter inactive
Cc1ccc(S(=O)(=O)NCCC(=O)Nc2cc(S(=O)(=O)N(C)C)ccc2C)cc1C	none
CCCCC(=O)NC(c1cccs1)c1cc(Cl)c2cccnc2c1O (stereo unspecified)	PP1 inh 19.5 | PP1 inh confirm 24.4 | PP5 counter inactive
CCCCOc1ccc(C2C(C(=O)c3ccc(C)o3)=C(O)C(=O)N2CC2CCCO2)cc1 (stereo unspecified)	PP1 inh 19.9 | PP1 inh confirm 27.0 | PP5 counter inactive
Cc1nnc(SCC(=O)Nc2cc(C(F)(F)F)ccc2N2CCOCC2)o1	none
CC(=O)C1=C(O)C(=O)N(c2cc(C(C)(C)C)on2)C1c1ccc(Br)cc1 (stereo unspecified)	PP1 inh 20 | PP1 inh confirm 22 | PP5 counter inactive
CCCN1CCN(CCCNC(=O)c2cc3c(=O)oc4ccc(C)cc4c3s2)CC1	none
COc1ccc(C=NN=C2c3ccccc3-c3ccccc32)cc1OC	none (no result: TMEM16A inh, PP5 primary, PREPL inhibitor, PP1 inh, DNA FID counter)
COc1ccccc1CNC(=O)COC(=O)COc1ccccc1F	none (no result: TMEM16A inh, DNA FID counter)
CCCC(=O)NC(c1ccccc1Cl)c1ccc2cccnc2c1O (stereo unspecified)	PP1 inh 19.9 | PP1 inh confirm inactive | PP5 counter inactive
CCOC(=O)C1CCCN(/C=C2\SC(=S)N(CC)C2=O)C1 (stereo unspecified)	none
COc1cc(NC(=O)[C@H]2CCCN2S(=O)(=O)c2cccc3cccnc23)cc(OC)c1OC	none (no result: DNA FID counter)
Cc1ccc(C(=O)O/N=C/c2c(N3CCOCC3)n(C)c3ccccc23)cc1	PP1 inh 21 | PP1 inh confirm inactive | PP5 counter inactive
O=C(Nc1nnc(C2CC2)o1)c1ccc(S(=O)(=O)N2CCc3ccccc3C2)cc1	PP1 inh 30.1 | PP1 inh confirm 31.0 | PP5 counter inactive
N#CC1C(=O)NC(=O)C(C#N)C12CCCC(C(F)(F)F)C2 (stereo unspecified)	none (no result: TMEM16A inh, PP5 primary, PREPL inhibitor, PP1 inh, DNA FID counter)
O=C(Oc1ccc(/C=N/Nc2ccccc2)cc1)c1ccccc1	PP1 inh 21 | PP1 inh confirm inactive | PP5 counter inactive
O=c1c(C=NCCCn2ccnc2)c(-c2ccccc2)[nH]n1-c1nc2ccccc2s1	PP1 inh 29.1 | PP1 inh confirm inactive | PP5 counter inactive
O=C(O)c1cc(-c2ccc(N3CCOCC3)cc2)nn1-c1ccccc1Cl	PP1 inh 34.3 | PP1 inh confirm 37.6 | PP5 counter inactive

Source: PubChem BioAssay
